# Where two headings read alike, the source gives them in different places.
# How the values were obtained:
# Parameters in all cases: species or system human, MV4-11 + K-562 + COLO205 + SK-N-BE2 + OVCAR-8
# PIP4K2C = settings: read-out: apparent Kd, n = 1
# ULK3 = settings: read-out: apparent Kd, n = 1
# GRK6 = settings: read-out: apparent Kd, compound concentrations: 100 nM and 1000 nM (sheet 'Samples'), n = 1
# MYLK3 = settings: read-out: apparent Kd, compound concentrations: 100 nM and 1000 nM (sheet 'Samples'), n = 1
# PIK3C2A = settings: read-out: apparent Kd, n = 1
# VDAC3 = settings: read-out: apparent Kd, n = 1
# TAOK2 = settings: read-out: apparent Kd, n = 1
# BRAF = settings: read-out: apparent Kd, compound concentrations: 100 nM and 1000 nM (sheet 'Samples'), n = 1
# ERN1 = settings: read-out: apparent Kd; compound concentrations: 100 nM and 1000 nM (sheet 'Samples'), CATDS: 1.5593168360276599E-2; n = 1
# ERN2 = settings: read-out: apparent Kd, compound concentrations: 100 nM and 1000 nM (sheet 'Samples'), n = 1
# MAP4K1 = settings: read-out: apparent Kd, n = 1
# ICK = settings: read-out: apparent Kd; compound concentrations: 100 nM and 1000 nM (sheet 'Samples'), CATDS: 0.109854156237019; n = 1
# MAP3K11 = settings: read-out: apparent Kd; compound concentrations: 100 nM and 1000 nM (sheet 'Samples'), CATDS: 8.9937609356747009E-3; n = 1
# PRKAA1 = settings: read-out: apparent Kd, n = 1
# PRKAA2 = settings: read-out: apparent Kd; compound concentrations: 100 nM and 1000 nM (sheet 'Samples'), CATDS: 1.00285824398185E-2; n = 1
# PRKAG2 = settings: read-out: apparent Kd, compound concentrations: 100 nM and 1000 nM (sheet 'Samples'), n = 1
# CDK6 = settings: read-out: apparent Kd; compound concentrations: 100 nM and 1000 nM (sheet 'Samples'), CATDS: 3.7997833467257401E-2; n = 1
# STK4 = settings: read-out: apparent Kd, n = 1
# SLK = settings: read-out: apparent Kd, n = 1
# NNT = settings: read-out: apparent Kd; compound concentrations:100 nM and 1000 nM (sheet 'Samples'); n = 1
# [1] = compound concentrations:100 nM and 1000 nM (sheet 'Samples')
smiles,measurement,setting,value
COc1ccc(CNC(=O)NC2CCN(c3ccnc(Nc4cc(OC)c(OC)c(OC)c4)n3)C2)cc1 (stereo not drawn) [GSK1379748A],potency estimated from few doses,"PIP4K2C; compound concentrations: 100 nM and 1000 nM (sheet 'Samples'), CATDS: 0.31006537475482299",2120 nM
Cc1cccc(-c2cc(-c3c[nH]nc3-c3ccccn3)ccn2)c1 [GW679395X],potency estimated from few doses,ULK3; [1],1450 nM
Cl.Cl.Cl.c1ccc(Oc2ccc(Nc3ccnc4cc(-c5ccc(CN6CCNCC6)o5)ccc34)cc2)nc1.c1ccc(Oc2ccc(Nc3ccnc4cc(-c5ccc(CN6CCNCC6)o5)ccc34)cc2)nc1 [GW567142A],potency estimated from few doses,GRK6; CATDS: 1.87269868098595E-2,1430 nM
same,potency estimated from few doses,MYLK3; CATDS: 1.6491067951183699E-2,2320 nM
same,potency estimated from few doses,"PIK3C2A; compound concentrations: 100 nM and 1000 nM (sheet 'Samples'), CATDS: 1.69384830257906E-2",2080 nM
same,potency estimated from few doses,"VDAC3; compound concentrations: 100 nM and 1000 nM (sheet 'Samples'), CATDS: 1.74915256837203E-2",1830 nM
CCN(CC)CCOc1ccc(Nc2ncc3cc(-c4c(Cl)cccc4Cl)c(=O)n(C)c3n2)cc1 [SB-601273],potency estimated from few doses,TAOK2; [1],1150 nM
CC(C)c1nc(-c2cccc(NS(=O)(=O)c3ccccc3)c2)c(-c2ccnc(Nc3ccc4c(c3)CN(C)CC4)n2)s1 [GSK1649598A],potency estimated from few doses,BRAF; CATDS: 1.66184718911398E-2,621 nM
same,potency estimated from few doses,ERN1,758 nM
same,potency estimated from few doses,ERN2; CATDS: 3.39417380215319E-2,124 nM
same,potency estimated from few doses,"MAP4K1; compound concentrations: 100 nM and 1000 nM (sheet 'Samples'), CATDS: 1.9870950610889799E-2",381 nM
same,potency estimated from few doses,"TAOK2; compound concentrations: 100 nM and 1000 nM (sheet 'Samples'), CATDS: 1.5717541572097499E-2",739 nM
Cn1cc(C2=C(c3cn(CCCO)c4ccccc34)C(=O)NC2=O)c2ccccc21 [RO0317377-000],potency estimated from few doses,ICK,1460 nM
CS(=O)(=O)CCNCc1ccc(-c2ccc3ncnc(Nc4ccc(OCc5cccc(F)c5)c(C(F)(F)F)c4)c3c2)o1 [GW576484X],potency estimated from few doses,"PIK3C2A; compound concentrations: 100 nM and 1000 nM (sheet 'Samples'), CATDS: 5.2836581053762099E-2",1740 nM
O=C1N=C(NCc2cccs2)SC1Cc1ccc2ncccc2c1 (stereo not drawn) [RO4629078-000],potency estimated from few doses,GRK6; CATDS: 8.7219841617169405E-3,974 nM
same,potency estimated from few doses,MAP3K11,890 nM
same,potency estimated from few doses,MYLK3; CATDS: 7.0392832090842503E-3,2170 nM
same,potency estimated from few doses,"PIP4K2C; compound concentrations: 100 nM and 1000 nM (sheet 'Samples'), CATDS: 1.8402634239812199E-2",201 nM
same,potency estimated from few doses,"PRKAA1; compound concentrations: 100 nM and 1000 nM (sheet 'Samples'), CATDS: 1.35837809267181E-2",343 nM
same,potency estimated from few doses,PRKAA2,665 nM
same,potency estimated from few doses,PRKAG2; CATDS: 1.6046460203227E-2,253 nM
same,potency estimated from few doses,"ULK3; compound concentrations: 100 nM and 1000 nM (sheet 'Samples'), CATDS: 7.6579624487381603E-3",1510 nM
CN1C(=O)c2ccccc2N(C)c2nc(Nc3cnn(C4CCNCC4)c3)ncc21 [XMD-17-51],potency estimated from few doses,"PRKAA1; compound concentrations: 100 nM and 1000 nM (sheet 'Samples'), CATDS: 1.61806798261299E-2",911 nM
same,potency estimated from few doses,PRKAG2; CATDS: 1.7077716006994301E-2,750 nM
same,potency estimated from few doses,"TAOK2; compound concentrations: 100 nM and 1000 nM (sheet 'Samples'), CATDS: 5.5086775745804402E-2",42.4 nM
O=C1N=C(NCCc2cccc(F)c2)S/C1=C\c1ccc2ncccc2c1 [RO4508344-000],potency estimated from few doses,ERN2; CATDS: 7.9069869208326996E-2,1660 nM
O=C1N=C(NCc2ccccc2)S/C1=C\c1ccc2ncccc2c1 [RO4442080-000],potency estimated from few doses,MYLK3; CATDS: 7.9842207059825906E-2,1930 nM
COc1ccc(Nc2nccc(N3CCC(NC(=O)Nc4ccc5c(c4)OCO5)C3)n2)cc1 (stereo not drawn) [GSK1379745A],potency estimated from few doses,CDK6,1680 nM
CS(=O)(=O)Cc1ccc(Nc2nccc(-c3c(-c4cccc(NC(=O)C5CCCCC5)c4)nn4ncccc34)n2)cc1 [GSK350559A],potency estimated from few doses,PIP4K2C; [1],136 nM
same,potency estimated from few doses,STK4; [1],1770 nM
same,potency estimated from few doses,VDAC3; [1],2030 nM
CNC(=O)c1ccccc1Nc1nc(Nc2cccc(CS(C)(=O)=O)c2)ncc1C.O=CO [GSK1520489A],potency estimated from few doses,"MAP4K1; compound concentrations: 100 nM and 1000 nM (sheet 'Samples'), CATDS: 1.32778170160273E-2",423 nM
same,potency estimated from few doses,"SLK; compound concentrations: 100 nM and 1000 nM (sheet 'Samples'), CATDS: 2.2249249802163501E-2",107 nM
same,potency estimated from few doses,"ULK3; compound concentrations: 100 nM and 1000 nM (sheet 'Samples'), CATDS: 1.2201291111952599E-2",563 nM
O=S(=O)(c1ccc(-c2ccnc3[nH]ccc23)cc1)N1CCCC1 [GSK846226A],potency estimated from few doses,NNT,2150 nM
CN1CCN(Cc2ccc(NC(=O)Nc3ccc(N(C)c4ccnc(Nc5ccc(CS(C)(=O)=O)cc5)n4)cc3)cc2)CC1.Cl [GW827654A],potency estimated from few doses,"MAP4K1; compound concentrations: 100 nM and 1000 nM (sheet 'Samples'), CATDS: 4.9471634979456398E-2",557 nM
Cn1cc(-c2cnc(N)c3c(-c4ccc5c(c4)CCN5C(=O)Cc4ccccc4)csc23)cn1 [GSK2593074A],potency estimated from few doses,MAP4K1; [1],1630 nM
same,potency estimated from few doses,STK4; [1],1130 nM
CN(C)Cc1ccc(-c2ccc3c(Nc4ccc(Oc5ccccn5)cc4)ccnc3c2)o1 [GW567148X],potency estimated from few doses,"PRKAA1; compound concentrations: 100 nM and 1000 nM (sheet 'Samples'), CATDS: 1.81087827293436E-2",1380 nM
Nc1ncc(-c2cn[nH]c2)c2scc(-c3ccc4c(c3)CCN4C(=O)Cc3ccccc3)c12 [GSK2593067A],potency estimated from few doses,"STK4; compound concentrations: 100 nM and 1000 nM (sheet 'Samples'), CATDS: 7.8104026917421798E-2",768 nM
CC(=O)N1CCN(c2ccc(Nc3nccc(-c4sc(C(C)C)nc4-c4cccc(NS(=O)(=O)c5ccccc5)c4)n3)cn2)CC1 [GSK1645872A],potency estimated from few doses,BRAF; CATDS: 3.03150696001999E-2,721 nM
COc1cc2ncn(-c3cc(OCCCc4ccccc4)c(C(N)=O)s3)c2cc1OC [GSK205189A],potency estimated from few doses,PRKAA1; [1],1020 nM
COc1cc2ncn(-c3cc(OCc4cccs4)c(C(N)=O)s3)c2cc1OC [GSK312948A],potency estimated from few doses,SLK; [1],262 nM
Nc1nc(N)c2nc(-c3ccccc3)[nH]c2n1 [SKF-12778],potency estimated from few doses,PIK3C2A; [1],2130 nM
same,potency estimated from few doses,ULK3; [1],1140 nM
